PTK2B oligo ant: Pyk2 (human) oligomerization antagonism. Q293 cells, Pyk2 FERM NanoBiT luminescence; stronger effect = lower value. z-score (the deposit names both 25 µM and 10 µM). hit rate 0.83% among 99,000;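 active means Z-score of -3 or lower, scaled per plate to the spread of control and sample wells; inactive means z-score above -3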;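 further: negative z-score means lost luminescence so less FERM oligomerization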
CYP2C19 inh: blocks human cytochrome P450 2C19; P33261; CYP2C19 Supersomes, luciferin-H EGE luminescence, 30 min; inhibition, % at 5 µM; hit rate 21% among 96,000; AID 778;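 active means CYP2C19 inhibition above a set limit at 5 µM in the primary screen, cut at about 50% in these data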;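 further: plate controls were negative control wells for no effect and 2.5 mM tranylcypromine positive control for full effect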
Target sequence (P33261 whole entry, looked up): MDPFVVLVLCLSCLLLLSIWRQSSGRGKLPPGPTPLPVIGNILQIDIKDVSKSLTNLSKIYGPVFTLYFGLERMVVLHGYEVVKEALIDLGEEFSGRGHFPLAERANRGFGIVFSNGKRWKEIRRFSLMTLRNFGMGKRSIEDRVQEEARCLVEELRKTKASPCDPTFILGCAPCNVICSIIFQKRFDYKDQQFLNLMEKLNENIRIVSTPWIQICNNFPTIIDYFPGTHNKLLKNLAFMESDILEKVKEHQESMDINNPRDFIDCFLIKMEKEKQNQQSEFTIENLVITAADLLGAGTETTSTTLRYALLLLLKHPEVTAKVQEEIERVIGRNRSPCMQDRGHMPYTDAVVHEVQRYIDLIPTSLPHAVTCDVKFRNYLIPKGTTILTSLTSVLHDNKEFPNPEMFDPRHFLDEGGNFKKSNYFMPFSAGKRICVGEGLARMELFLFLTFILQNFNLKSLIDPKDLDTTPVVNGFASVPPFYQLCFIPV
CYP2C9 act: increases human cytochrome P450 2C9 activity; recombinant CYP2C9, luciferin-H conversion, luminescence; stronger effect = higher value; factor 1 = untreated enzyme, 0 = blocked; activation factor at 5 µM; hit rate 1.4% among 96,000; AID 1024;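 active means activation factor of 2 or more for CYP2C9 at a 5 µM dose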;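 further: 0 = sulfaphenazole-blocked wells and 1 = vehicle-only wells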
CYP2C9 inhib: inhibitors of human CYP2C9 | P11712 | CYP2C9 Supersomes, luciferin-H conversion, luminescence | inhibition, % at 5 µM | hit rate 20% among 96,000;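 active means blocking of liver enzyme CYP2C9 beyond about 50% at 5 µM, limit read from the data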
Cav32 inh: inhibitors of human Cav3.2 T-type calcium channel | O95180 | B-score at 10 µM | Cav3.2-expressing cells, Fluo-4 calcium fluorescence FDSS; stronger effect = lower value | hit rate 4% among 100,000 | AID 449739;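 active means single-dose well whose peak fluorescence ratio is a statistical outlier from its plate by either plate-standardised score or position-corrected B-score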
CYP2C19 act: increases human CYP2C19 enzyme activity; P33261; recombinant CYP2C19, luciferin-H EGE luminescence; stronger effect = higher value; 0 = fully inhibited enzyme, 1 = untreated enzyme; activation factor at 5 µM; 96,000 tested, under 10 active;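 active means activation factor of at least 2 at 5 µM in the primary screen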;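 further: 0 = wells with 2.5 mM tranylcypromine and 1 = vehicle-only wells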
* hit, by the source's call; x = no result shown. Shown are actives, neighbours in structure and some others; about 27% of the full set was active somewhere.

SMILES	PTK2B oligo ant	CYP2C19 inh	CYP2C9 act	CYP2C9 inhib	Cav32 inh	CYP2C19 act
CCN(CC)c1ccc(-c2nc3cnccc3n2C)cc1	0.12	90*	0.1	92*	-0.066	0.1
Cn1c(=O)c2c(nc(CN3CCc4ccccc4C3)n2CC(=O)c2ccccc2)n(C)c1=O	0.02	x	x	x	-1.5	x
CCSc1nnc2c(n1)OC(c1ccc(C(=O)O)cc1)N(C(C)=O)c1ccccc1-2 (stereo not drawn)	x	-8	1.3	-30	0.57	1.1
COc1ccc(-n2cnnc2SCc2csc(-c3ccccc3)n2)cc1	-0.87	75*	0.7	27	-0.67	0.3
O=C(NCc1cccc(C(F)(F)F)c1)C1CCN(c2ncccn2)CC1	-0.13	16	0.3	67*	0.14	0.8
Cc1cccc(NC(=O)COc2ccccc2)c1	0.48	83*	0.8	21	-0.84	0.2
COC(=O)C1=C(C)N=C2SC(C)C(=O)N2C1/C=C/c1ccccc1OC (stereo not drawn)	0.16	81*	0.4	63*	-7.4*	0.2
CCOc1ccc(-c2nnn(CC(=O)N3CCCC3)n2)cc1OCC	0.44	x	x	x	0.78	x
O=C(COc1ccc(-c2ccccc2)cc1)N1CCN(C(=O)c2cccnc2)CC1	0.24	-9	1.2	-15	-0.046	1.1
Cc1cc(Cl)ccc1OCCCC(=O)N1CCN(C)CC1	0.25	51*	2.1*	-114	0.18	0.5
Cc1cc2c3c(c1)C1(C(=O)N3C(C)(C)CC2C)C(C#N)=C(N)Oc2cc(O)ccc21 (stereo not drawn)	2.2	79*	0.1	90*	-2.8	0.2
Cc1cccc(S(=O)(=O)N2CN(Cc3ccco3)c3nc4ccccc4nc32)c1	1.1	79*	0.4	61*	-0.32	0.2
O=c1[nH]cnc2c1C1(CCCC1)Cc1ccccc1-2	1.1	88*	0.8	22	-2.9	0.1
O=C(CSc1nc(C2CC2)nc2ccccc12)N1c2ccccc2Sc2ccccc21	0.18	44	0	97*	x	0.6
Cn1c(=O)c2c(-c3ccc(C(C)(C)C)cc3)n(N3CCOCC3)cc2n(C)c1=O	1.2	9	1.1	-8	-2.2	0.9
COc1cccc(Oc2coc3c(CN4CCOCC4)c(O)ccc3c2=O)c1	2.4	4	0.7	30	-0.49	1
COC(=O)CN1C(=O)[C@@H]2[C@H](C1=O)[C@@H]1CC(C(=O)OC)=C[C@@H](C(=O)OC)[C@@H]3C1=C(C(=O)[C@]3(C)NC(=O)c1ccccc1)[C@@H]2C	x	x	x	x	0.56	x
O=C(NCc1ccco1)c1n[nH]c(=O)c2ccccc12	-0.71	4	0.9	11	-1.9	1
N=c1c2c3c(sc2nc2n1CCC2)CCCC3	-0.16	-18	1.1	-6	-0.035	1.2
CCOC(=O)c1[nH]c2ccc(OCC)cc2c1NC(=O)CN1CCN(c2ccccc2)CC1	-0.59	11	0.9	6	x	0.9
O=C(Nc1cccc(O)c1)c1noc2c1CCCCC2	-0.45	70*	0.7	33	-1.2	0.3
N#Cc1ccccc1NC(=O)COC(=O)c1ccc(S(=O)(=O)N2CCCC2)cc1	0.55	2	0.7	33	1	1
c1ccc2[nH]c(SCc3ccc(-c4nnco4)cc3)nc2c1	1.1	99*	0.1	95*	0.64	0
CC(C)(C)OC(=O)N1CCC(C(N)=O)CC1	x	2	1	4	0.52	1
c1ccc(-c2csc(Nc3ccc4c(c3)OCCO4)n2)cc1	-0.02	-6	0.8	16	0.00099	1.1
Cc1nn(Cc2ccccc2)c2sc(C(=O)N3CCN(Cc4ccc5c(c4)OCO5)CC3)cc12	-0.03	39	0.3	67*	-4.3*	0.6
Cc1ccc(-c2csc3ncnc(SCC(=O)NCc4ccc5c(c4)OCO5)c23)cc1	-1.5	22	0.4	57*	-2.4	0.8
CC(C)C(NC(=O)OCc1ccccc1)C(=O)NCC(=O)OC(C)(C)C (stereo not drawn)	1.4	83*	0.9	14	1.1	0.2
O=C(NCc1ccc(Cl)cc1)c1ccc(-c2ccccc2C(F)(F)F)o1	x	x	x	x	-0.12	x
COc1ccc(C2CC(c3cccs3)=NN2c2nc(-c3ccccc3)cs2)cc1OC (stereo not drawn)	-0.22	86*	0.3	74*	0.3	0.1
